Assay results published in PubChem BioAssay (NCI).
This is part of a sample that, as a whole, favours compounds with a hit. Of some 83,000 tested, about 20% had one in any assay.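 Testing used 96-well plates and a 48-hour single-concentration exposure. Example: -40 means 40% of the starting cells died.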 The source made the active and inactive calls. How the source made its calls: active means growth percent below 10; inactive means the rest.

Legend:
Test in all cases: NCI-60 one-dose screen, 48 h (100 = growth as untreated, 0 = no growth, -100 = all killed)
Settings in all cases: 10 µM unless noted
[1] = system: NCI-H23 lung
[2] = system: NCI-H226 lung
[3] = system: NCI-H322M lung
[4] = system: HOP-62 NSCLC
[5] = system: NCI-H460 lung
[6] = system: NCI-H522 lung
[7] = system: A549/ATCC NSCLC
[8] = system: 786-0 renal
[9] = system: COLO 205 colon
[10] = system: DU-145 prostate
[11] = system: K-562 leukemia
[12] = system: MALME-3M melanoma
[13] = system: MDA-MB-231 breast
[14] = system: RXF 393 renal
[15] = system: SF-268 CNS
[16] = system: SF-295 CNS
[17] = system: SF-539 CNS
[18] = system: UACC-257 melanoma
[19] = system: M14 melanoma

Measured: growth

CN1CCC2(CC1)N=C(SCC(=O)Nc1cnc3ccccc3c1)C(c1ccc(Br)cc1)=N2
active: [5] 3.34% | [6] -17.5% | [8] -81.7% | [9] -76.2% | [11] -61.5% | [12] -75.5% | [13] -40.5% | [18] -61.2% | [19] -83.8%
inactive: [1] 63.5% | [2] 57.6% | [3] 50.8% | [4] 38.9% | [7] 24.2% | [10] 21.8% | [14] 24.3% | [15] 35.9% | [16] 28% | [17] 51.6%

CC(C)(c1ccccc1)c1cc(O)c(C(C)(C)c2ccccc2)cc1O
active: [6] -2.05% | [13] -1.39%
inactive: [1] 38% | [2] 43.2% | [3] 59.7% | [4] 63% | [5] 21.9% | [7] 28.5% | [8] 30.5% | [9] 17% | [10] 63.3% | [11] 13% | [12] 48.5% | [14] 63.4% | [15] 38.7% | [16] 25% | [17] 50.4% | [18] 11.3% | [19] 11.9%

CC(=O)c1ccc(N2C(=O)c3ccc(Oc4ccccc4)cc3C2=O)cc1
inactive: [1] 101% | [2] 98.8% | [3] 106% | [4] 99.9% | [5] 105% | [6] 93.1% | [7] 109% | [8] 108% | [9] 116% | [10] 103% | [11] 119% | [12] 106% | [13] 113% | [14] 112% | [15] 100% | [16] 81.1% | [17] 107% | [18] 118% | [19] 98.8%

COc1cccc(-c2cc(-c3cccs3)c(C#N)c(=O)[nH]2)c1
inactive: [1] 98.9% | [2] 110% | [3] 108% | [4] 108% | [5] 102% | [6] 98.8% | [7] 102% | [8] 94.1% | [9] 111% | [10] 108% | [11] 102% | [12] 110% | [13] 106% | [14] 117% | [15] 104% | [16] 102% | [17] 101% | [18] 115% | [19] 105%

COc1ccc(NC(=O)c2sc3c(=O)[nH]c(C(F)(F)F)nc3c2C)cc1
inactive: [1] 93.4% | [2] 97.7% | [3] 107% | [4] 107% | [5] 115% | [6] 79.5% | [7] 95.2% | [8] 103% | [9] 114% | [10] 118% | [11] 102% | [12] 102% | [13] 112% | [14] 117% | [15] 108% | [16] 111% | [17] 114% | [18] 105% | [19] 116%

c1ccc(CCn2cccc2)nc1
inactive: [1] 106% | [2] 107% | [3] 122% | [4] 98% | [5] 123% | [6] 106% | [7] 109% | [8] 103% | [9] 94.8% | [10] 104% | [11] 98.6% | [12] 114% | [13] 94.9% | [14] 116% | [15] 96.5% | [16] 114% | [17] 106% | [18] 108% | [19] 106%

C=C1C(=O)O[C@H]2[C@H]1CC/C(COC(=O)NCc1cccc(OC)c1)=C\CC[C@@]1(C)O[C@@H]21
active: [6] -70.3% | [8] -48.9% | [9] -71.3% | [11] 4.46% | [12] -26.4% | [14] -57.1% | [19] -7.62%
inactive: [1] 73.4% | [2] 67.3% | [3] 90.6% | [4] 65.6% | [5] 55% | [7] 50.7% | [10] 19.7% | [13] 64.4% | [15] 58.2% | [16] 71.5% | [17] 21.4% | [18] 25.4%

CNC1=C([N+](=O)[O-])C(c2ccccc2O)C(C#N)=C(c2cccs2)O1 (stereo not given)
active: [6] 7.12%
inactive: [1] 99.1% | [2] 97.5% | [3] 98.6% | [4] 88% | [5] 105% | [7] 99.7% | [8] 93.2% | [9] 101% | [10] 103% | [11] 63.8% | [12] 52.8% | [13] 93.8% | [14] 89.7% | [15] 96.3% | [16] 102% | [17] 95.6% | [18] 78.3% | [19] 93.4%

COc1cc(C2CC(c3cccc(Nc4ccnc5cc(Cl)ccc45)c3)=NN2C=O)cc(OC)c1OC (stereo not given)
active: [1] 4.02% | [2] 2.98% | [4] 1.34% | [5] 7.22% | [6] -4.52% | [9] -22.6% | [10] -2.32% | [12] -5.46% | [13] 6.76% | [14] -25.1% | [16] -11.6% | [17] -26.3% | [19] -26.7%
inactive: [3] 32.5% | [7] 18.4% | [8] 11.3% | [11] 19.4% | [15] 25.3% | [18] 37.6%

COc1ccc(C(=O)OC2C(OC3C(O)COC(O[C@H]4C[C@H]5[C@@H]6CC=C7C[C@@H](O)CC[C@]7(C)[C@H]6CC[C@]5(C)[C@H]4[C@H](C)C(=O)CCC(C)C)C3OC(N)=O)OCC(O)C2O)cc1 (stereo not given in full)
active: [2] -1.18% | [4] -22.2% | [5] -35.7% | [6] -68.7% | [8] -59.4% | [9] -58% | [11] -45.4% | [12] -34.3% | [13] -5.1% | [14] -64.9% | [15] -14.2% | [16] -67.2% | [17] -80% | [18] -63.6% | [19] -78.6%
inactive: [1] 23.3% | [3] 53.7% | [7] 11.3% | [10] 32.8%

CN1C2CCC1/C(=C\c1ccc(Cl)cc1)C(=O)/C2=C/c1ccc(Cl)cc1
inactive: [1] 62.4% | [2] 73.8% | [3] 72.4% | [4] 85.8% | [5] 47% | [6] 54.7% | [7] 63.7% | [8] 75.4% | [9] 41.7% | [10] 41.8% | [11] 34.3% | [12] 73.7% | [13] 67% | [14] 87.2% | [15] 60.5% | [16] 77.4% | [17] 91.5% | [18] 60.9% | [19] 63.8%

Clc1ccc(C2=NN[C@H](c3cn(-c4ccccc4)nc3-c3ccccc3)C2)cc1
active: [16] -20.8%
inactive: [1] 52% | [2] 55% | [3] 72.5% | [4] 16.1% | [5] 45.5% | [6] 76.3% | [7] 46.5% | [8] 83.7% | [9] 70.1% | [10] 55.3% | [11] 61.6% | [12] 64.3% | [13] 64.4% | [14] 42.6% | [15] 74.6% | [17] 67% | [18] 66.3% | [19] 71.1%

Cc1cc([N+](=O)[O-])c(C)cc1N
inactive: [1] 103% | [2] 101% | [3] 107% | [4] 103% | [5] 109% | [6] 77.5% | [7] 104% | [8] 103% | [9] 121% | [10] 115% | [11] 100% | [12] 104% | [13] 90.3% | [14] 105% | [15] 105% | [16] 109% | [17] 105% | [18] 109% | [19] 104%

O=C(c1ccccc1)C1OC1C(=O)c1ccccc1 (stereo not given)
inactive: [2] 61.1% | [3] 75.4% | [4] 21% | [5] 64.1% | [7] 70.4% | [8] 15.1% | [9] 27.6% | [12] 30.5% | [13] 25.9% | [15] 39.5% | [16] 72.8% | [17] 24.5% | [18] 40.2% | [19] 17.3%
active: [1] 3.63% | [6] 8.93% | [10] 1.5% | [11] 9.28% | [14] 2.72%

Cc1c(C(N)=O)sc2ncn(CC(=O)NN=C3CCCCC3)c(=O)c12
inactive: [1] 111% | [2] 96.7% | [3] 116% | [4] 104% | [5] 115% | [6] 83.8% | [7] 111% | [8] 105% | [9] 129% | [10] 111% | [11] 103% | [12] 136% | [13] 103% | [14] 83.5% | [15] 108% | [16] 98.6% | [17] 105% | [18] 165% | [19] 105%
